Measurements: PubChem BioAssay AID2782 (National Center for Advancing Translational Sciences (NCATS), 2010)
Results filed as inconclusive are left out. Where a call stands in place of a potency, no number is given. Active and inactive are the calls of the source. Calls follow the shape of the dose curve; as a rule, active = well fitted inhibition curve with a large enough effect in the polarisation, with a control signal flat (not every such curve was filed as active); inconclusive = small, poorly fitted or top-dose-only effect, or effect the other way, or a change in a side signal; inactive = no such curve, though single readings can be large or run the other way; the % refers to the polarisation.

Assay: Confirmation of Inhibitors Targeting the Menin-MLL Interaction in MLL Related Leukemias: Competition With Texas Red Labeled MLL-derived Mutant Peptide
Settings: fluorescence polarization, Texas Red MLL peptide displacement; series mostly up to 94.6 µM
Text: qHTS Assay for Inhibitors Targeting the Menin-MLL Interaction in MLL Related Leukemias
NIH Chemical Genomics Center [NCGC]
NIH Molecular Libraries Probe Centers Network [MLPCN]
Assay Submitter (PI): Jolanta Grembecka, Tomasz Cierpicki, University of Virginia
Translocations of the MLL (Mixed Lineage Leukemia) gene are frequently found in human leukemias affecting both children and adults. Fusion of MLL to one of more than 60 genes results in generation of oncogenic proteins upregulating Hox genes, which are vital to blood cell development. Patients harboring fusion of the MLL gene suffer from aggressive leukemias and respond poorly to available therapies. All of the oncogenic fusion proteins have a preserved N-terminal fragment of MLL that has been identified to interact with menin. It has been recently discovered that association with menin is critical to the leukemogenic activity of the MLL fusion oncoproteins. Selective targeting of the menin-MLL interaction could provide an attractive therapeutic approach to develop novel drugs for MLL-related leukemias. Small molecules blocking the menin-MLL interaction should reverse the oncogenic potential of MLL fusion proteins.
We have developed and optimized a fluorescence polarization-based assay for the identification of Menin-MLL inhibitors. The assay was run employing two different MLL-derived peptides. The present assay uses a 12 amino acid peptide labeled with fluorescein at its N-terminus. This peptide consists of the menin high affinity binding motif from MLL and is potently bound by menin. Another peptide with a mutated sequence, labeled with Texas Red, was used in parallel as a less stringent screen for inhibitors.
The present assay was run to confirm the activity of hits from the primary screen using the peptide with a mutated sequence, labeled with Texas Red.
The Menin protein, the MLL-wild type (w.t.) derived peptide (N-terminal 12 amino acids), the MLL-derived peptide labeled with Texas Red and the MLL-w.t. peptide labeled with Fluorescein were kindly supplied by laboratory of Dr. Jolanta Grembecka, University of Virginia. All protein and peptide solutions were stored in single use aliquots at -80C. The Eu3+ Cyrptate-conjugated mouse monoclonal antibody anti-6 Histidine (Eu3+-AB) and the Streptavidin-XL665 conjugate (XL665) were purchased from Cisbio International (Bedford, MA). All antibody and XL665 conjugate solution stocks were stored in single use aliquots at -20C. The Buffer components for all assays were purchased from Sigma-Aldrich (St. Louis, MO) and Invitrogen (Carlsbad, CA).
1. FP reaction buffer: 50 mM Tris-HCl pH 7.5, 50 mM NaCl, 1mM DTT.
Before use, 0.05% BSA is added.
2. Menin protein, MLL-w.t. labeled with fluorescein, MLL-mutant peptide labeled with texas red.
Stored in singe use aliquots at -80C.
3. MLL-w.t. unlabeled peptide as positive control: 10 uM final in FP buffer.
1. Prepare Menin at 200 nM, MLL-w.t.-fluorescein at 25 nM, and MLL-mutant-texas red at 50 nM mixture in FP buffer.
2. Prepare Menin at 200 nM, MLL-w.t.-fluorescein at 25 nM, MLL-mutant-texas red at 50 nM, and 10 uM MLL-w.t. unlabeled mixture in FP buffer.
3. Prepare MLL-w.t.-fluorescein at 25 nM and MLL-mutant-texas red at 50 nM mixture in FP buffer.
3. Dispense 4 ul per well of reagent in step 1 in columns 2, 4 - 48 in a black 1536 well plate, dispense 4 ul per well of reagents from steps 2 and 3 in columns 1 and 3 respectively. Incubate plate at ambient for 15 minutes.
4. Transfer 23 nl per well of compound to plate and incubate at ambient for 1 hr.
5. Read fluorescence polarization for each label using the PerkinElmer Envision.
Envision protocol for fluorescein: FITC FP Dual Enh Mirror, Excitation filter 480, Emission filter (1) P-pol 535, Emission filter (2) S-pol 535
Envision protocol for texas red: FP Dual Enh Mirror, Excitation filter 555, Emission filter (1) P-pol 632, Emission filter (2) S-pol 632
Potency is read from the fitted curve at half-maximal effect.

Row | Structure (SMILES) | Potency
1 | CCCN(CCC)CCCNC(=O)c1cc2c(=O)[nH]c3ccccc3c2s1 | inactive
2 | O=C(CC(=O)c1ccccc1)Nc1cc(C(F)(F)F)ccc1Cl | inactive
3 | CC(C)Cc1cc(C(=O)NCCCN2CCOCC2)no1 | inactive
4 | C/C(=N\NC(=O)c1nnn(-c2nonc2N)c1C)c1ccc(-c2ccccc2)cc1 | inactive
5 | Cc1ccc(C(=O)Sc2cccccc2=O)cc1 | inactive
6 | Cc1nc(N2CCN(C)CC2)c2c3c(sc2n1)CCCC3 | 126 µM (active)
7 | Cc1ccc(S(=O)(=O)c2cc(OC(=O)c3ccco3)ccc2OC(=O)c2ccco2)cc1 | inactive
8 | COc1ccc(Cn2nnnc2C(c2ccc3ncccc3c2)N2CCN(C3CCCCC3)CC2)cc1 (stereo not given) | 89.1 µM (active)
9 | O=C(Nc1nnc(-c2ccccc2SCc2ccccc2)s1)Nc1ccccc1F | 22.4 µM (active)
10 | Cc1cc2c(c(=O)n1Cc1ccccc1)C1O[C@](c3ccsc3)(Cc3cc(C#N)ccc31)O2 | inactive
11 | CCOC(=O)N1CCN(CCC(=O)c2ccc(Br)cc2)CC1 | inactive
12 | CCOC(=O)N1CCN(C(=O)c2oc3ccc(S(=O)(=O)N(CC)CC)cc3c2C)CC1 | inactive
13 | O=C(NCC1CCCO1)c1ccc(OC2CCN(C(=O)C3CC3)CC2)cc1 (stereo not given) | inactive
14 | O=C1Cc2ccccc2Sc2c(OCCN3CCCCC3)cccc21 | 126 µM (active)
15 | CC(=O)O[C@H]1CSC[C@H]1NC(=O)c1ccccc1 | inactive
16 | O=[N+]([O-])c1ccc(S(=O)(=O)c2ccccc2)nc1 | inactive
17 | COc1ccccc1C(=O)Nc1ccccc1SC(=O)c1ccccc1OC | inactive
18 | Cc1cc2c(N)cccc2nn1 | 141 µM (active)
19 | Cc1c(C(=O)OCC(=O)Nc2ccc(S(N)(=O)=O)cc2)oc2c1ccc1ccccc12 | inactive
20 | CCC(=O)Nc1ccc(-c2cc(-c3ccccc3)nc(-c3ccc(NC(=O)CC)cc3)n2)cc1 | 39.8 µM (active)

Row | Structure (SMILES) | Potency
21 | Cc1nc(C)c(-c2ccc(SCc3ccccc3F)nn2)s1 | inactive
22 | NS(=O)(=O)c1ccc(NC(=O)c2ccc(S(=O)(=O)N3CCc4ccccc43)cc2)cc1 | 20 µM (active)
23 | O=C1NC(=S)N/C1=C/c1ccc2ccccc2c1 | inactive
24 | CC(CC(=O)Nc1nc2ccccc2[nH]1)n1ccnc1 (stereo not given) | inactive
25 | CN1[C@H](CC(=O)c2ccccc2)CCC[C@H]1C[C@@H](O)c1ccccc1 | inactive
26 | CCOC(=O)c1cnc2ccc(OC)cc2c1Nc1ccc(N2CCN(C)CC2)cc1 | 141 µM (active)
27 | Cc1cc(N2CCOCC2)nc2ccc(Cl)cc12 | inactive
28 | CCc1nn(C)c2c(=O)c(=O)c2n(C)[nH]1 | inactive
29 | CCOc1ccc(NC(=O)c2cccc(OC(=S)N3CCC(C)CC3)c2)cc1 | inactive
30 | O=C(Cn1nc(-c2ccccc2)ccc1=O)N1CCCCC1 | inactive
31 | CCOC(=O)C1CCN(CC(O)COCc2ccccc2)CC1 (stereo not given) | inactive
32 | CN(C)c1ccc(N=Nc2ccc(C(=O)O)cc2)cc1 | 141 µM (active)
33 | CN1C[C@@H]2C[C@H]1CN2c1cc2c(cc1F)c(=O)c(C(=O)O)cn2C1CC1 | inactive
34 | Cc1ccc(C#CC(C)(O)C(C)(C)C)cn1 (stereo not given) | inactive
35 | CCC(C)C1NC(=O)C(CCNCS(=O)(=O)O)NC(=O)C(NC(=O)C(CCNCS(=O)(=O)O)NC(=O)C(NC(=O)C(CCNCS(=O)(=O)O)NC(=O)CCCCC(C)C)C(C)O)CCNC(=O)C(C(C)O)NC(=O)C(CCNCS(=O)(=O)O)NC(=O)C(CCNCS(=O)(=O)O)NC(=O)C(C(C)CC)NC1=O (stereo not given) | inactive
36 | Cc1ccc(NC(=O)C(C)N2C(=O)c3ccccc3C2=O)c(C)c1 (stereo not given) | inactive
37 | C[C@H](NC(=O)c1cc2c(cn1)[nH]c1ccccc12)C(=O)O | 56.4 µM (active)
38 | COc1ccc(CC(=O)Nc2ccc(-c3nnc(-c4ccccc4)o3)cc2)cc1 | inactive
39 | CC(=O)NC1C(=O)N(CCN2CCOCC2)c2ccc(C)cc21 (stereo not given) | 71 µM (active)
40 | Cc1nn(-c2ccccc2)c2nc(N)c(C(N)=O)cc12 | inactive
